Reference: PubChem BioAssay (NCATS)
Results filed as inconclusive are left out. Where a call stands in place of a potency, no number is given. Active and inactive are the calls of the source. Calls follow the shape of the dose curve; as a rule, active = well fitted inhibition curve with a large enough effect; inconclusive = small, poorly fitted or top-dose-only effect; inactive = no such curve, though single readings can be large or run the other way.

Columns and labels:
[1] = tested on: Zika virus NS2B-NS3 protease (unlinked complex); experiment: Primary screen GU Rhodamine qHTS for Zika virus inhibitors: Unlinked NS2B-NS3 protease assay (AID 1347159); also: nearly all actives have a fitted effect of over 60% in size; also: potency is read from the fitted curve at half-maximal effect
Procedure, shortened: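 Unlinked NS2B/NS3, 25 nM; Rhod110 peptide, 1.5 microM; compounds, up to 114 microM. Reaction run 15 min at RT in 10 mM Tris-HCl pH 8.0, 0.01% Tween 20; kinetic fluorescence change fitted with a 4-parameter Hill model.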

[2] = tested on: Zika virus NS2B-NS3 protease (linked construct); experiment: Primary screen NINDS Rhodamine qHTS for Zika virus inhibitors (AID 1347160); also: nearly all actives have a fitted effect of over 55% in size
Procedure, shortened: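 Single-chain NS2B-NS3 protease, 25 nM, pH 8.0; compounds preincubated 15 min. Activity: Rhodamine110 release from 1.5 microM substrate over 15 min, room temperature, data fitted to 4-parameter Hill.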

For `C[C@H](Nc1ncnc2nc[nH]c12)c1cc2ccc(F)cc2nc1-c1ccccn1`, the Potency [1] was “inactive” and the Potency [2] was “inactive”.

In the case of `C[C@H]1C(=O)N2c3ccccc3[C@@]3(O)C[C@@H]4C(=O)N[C@](C)(c5nc6ccccc6c(=O)n54)N1[C@@H]23`, the Potency [1] was “inactive” and the Potency [2] was “inactive”.

With `Cc1ccc(S(=O)(=O)Cc2nc(-c3ccc(C(=O)NCc4cccnc4)cc3)oc2C)cc1` the Potency [1] was “inactive” and the Potency [2] was “inactive”.

In the case of `COC(C(=O)N1Cc2[nH]nc(NC(=O)c3ccc(N4CCN(C)CC4)cc3)c2C1)c1ccccc1` (stereo not drawn), the Potency [1] was “inactive” and the Potency [2] was “inactive”.

With `Cc1cc(Nc2cc(N3CCN(C)CC3)nc(/C=C/c3ccccc3)n2)n[nH]1` the Potency [1] was “inactive” and the Potency [2] was “inactive”.

With `C=C(C)C1CC[C@]2(C(=O)O)CC[C@]3(C(=O)O)[C@H](CCC4[C@@]5(C)CC[C@H](O)C(C)(C)C5CC[C@]43C)C12` (stereo partly drawn) the Potency [1] was “inactive” and the Potency [2] was “inactive”.

`C=CC(C)(C)c1[nH]c2ccccc2c1C[C@@H]1NC(=O)[C@H](Cc2c[nH]c3ccccc23)NC1=O` was tested, and the Potency [1] was “inactive” and the Potency [2] was “inactive”.

For `CC1=CC(=O)CC(C)(C)[C@@]1(O)CC[C@@H](C)O[C@@H]1O[C@H](CO)[C@@H](O)[C@H](O)[C@H]1O`, the Potency [1] was “inactive” and the Potency [2] was “inactive”.

In the case of `COc1cc(C(=O)NC2CCN(C)CC2)ccc1Nc1ncc2c(n1)N(C1CCCC1)CC(F)(F)C(=O)N2C`, the Potency [1] was “inactive” and the Potency [2] was “inactive”.

For `CCn1c(=O)c(-c2ccn[nH]2)cc2c(C)nc(N)nc21`, the Potency [1] was “inactive” and the Potency [2] was “inactive”.

With `COc1cccc(Nc2ncnn3ccc(CN4CC[C@@H](N)[C@H](O)C4)c23)c1` the Potency [1] was “inactive” and the Potency [2] was “inactive”.

For `C=C(C(=O)O)C1CCC2(C)CCC(O)C(C)(O)C2C1` (stereo not drawn), the Potency [1] was “inactive” and the Potency [2] was “inactive”.

In the case of `CC(=O)c1cc(C(=O)N[C@@H](C)Cn2ccc(-c3ccc(C#N)c(Cl)c3)n2)[nH]n1`, the Potency [1] was “inactive” and the Potency [2] was “inactive”.

For `COc1cc2c(cc1OC)N1C(=O)C[C@]34C=CCN5CC[C@@H]2[C@@H](CC3)[C@]514`, the Potency [1] was “inactive” and the Potency [2] was “inactive”.

`CC12CCC(OC3OC(CO)C(O)C(OC4OC(CO)C(O)C(O)C4O)C3O)CC1CCC1C2CCC2(C)/C(=C3/COC(=O)C3)CCC12O` (stereo not drawn) was tested, and the Potency [1] was “inactive” and the Potency [2] was “inactive”.

`COc1c(/C=C/C(C)(C)O)ccc2c1C(=O)OCc1cc(C)cc(O)c1O2` was tested, and the Potency [1] was “inactive” and the Potency [2] was “inactive”.

For `CC1=C(C(=O)O[C@@H]2O[C@H](COC3OCC(O)C(O)C3O)[C@@H](O)[C@H](O)[C@H]2O)C(C)(C)CCC1` (stereo partly drawn), the Potency [1] was “inactive” and the Potency [2] was “inactive”.

In the case of `Nc1ccc(/C=C/C(=O)NCc2cc3cc(-c4ccc(C(=O)N5CCC(F)(F)CC5)cc4)cc(-c4ccc(F)cc4)c3o2)cn1`, the Potency [1] was “inactive” and the Potency [2] was “inactive”.

In the case of `COc1cc2c(cc1OC)[C@@H]1[C@H](O)[C@@H](OC)C=C3CCN(C2)[C@H]31`, the Potency [1] was “inactive” and the Potency [2] was “inactive”.

`O=C(O[C@H]1[C@@H]2C=CO[C@@H](O[C@@H]3O[C@H](CO)[C@@H](O)[C@H](O)[C@H]3O)[C@@H]2[C@@]2(CO)O[C@@H]12)c1ccccc1` was tested, and the Potency [1] was “inactive” and the Potency [2] was “inactive”.

With `CCCN1CCN(c2ccc(C(=O)NC3(C(=O)NCC#N)CCCCC3)cc2)CC1` the Potency [1] was “inactive” and the Potency [2] was “inactive”.

For `C=C1C[C@]23C[C@H]1CC[C@H]2[C@@]1(C)CCC[C@@]2(C)C(=O)O[C@@H]([C@@H]3O)[C@@H]12`, the Potency [1] was “inactive” and the Potency [2] was “inactive”.

`C=C1CCC2C(C)(C)C(O)CCC2(C)C1CCC(C)CCOC(C)=O` (stereo not drawn) was tested, and the Potency [1] was 22.4 µM (active) and the Potency [2] was “inactive”.

For `O=C(/C=C/c1ccc(O)cc1)OC1[C@H](O)CC(O)(C(=O)O)C[C@H]1O` (stereo partly drawn), the Potency [1] was “inactive” and the Potency [2] was “inactive”.

`Nc1nc2c(c(N3CCNCC3)n1)CCC1=C2[C@@H]2CCCC[C@@H]2O1` was tested, and the Potency [1] was “inactive” and the Potency [2] was “inactive”.

In the case of `OC1CCC(Nc2ncc3nc(Nc4c(F)cc(F)cc4F)n([C@H]4CCOC4)c3n2)CC1` (stereo partly drawn), the Potency [1] was “inactive” and the Potency [2] was “inactive”.

`C/C=C1\[C@H](O[C@@H]2O[C@H](CO)[C@@H](O)[C@H](O)[C@H]2O)OC=C2C(=O)OCCc3ccc(O)c(c3)Oc3ccc(cc3)CCOC(=O)C[C@H]21` was tested, and the Potency [1] was “inactive” and the Potency [2] was “inactive”.

For `CCN1CCN(Cc2ccc(NC(=O)c3ccc(C)c(NC(=O)c4cncc(-c5cccs5)c4)c3)cc2C(F)(F)F)CC1`, the Potency [1] was “inactive” and the Potency [2] was “inactive”.

With `CC(=O)N[C@H]1[C@H](O[C@H]2CC[C@@]3(C)C(CC[C@]4(C)C3CC=C3[C@@H]5CC(C)(C)CC[C@]5(C(=O)OC5OCC(O)C(O)C5O)CC[C@]34C)C2(C)C)O[C@H](COC2OC(C)C(O)C(OC3OC(C)C(O)C(O)C3O)C2O)[C@@H](O)[C@@H]1O` (stereo partly drawn) the Potency [1] was “inactive” and the Potency [2] was “inactive”.

With `Cc1nc2ccc(Oc3ccc(F)cc3)cc2c(=O)n1C[C@H]1CCCN(C(C)C)C1` the Potency [1] was “inactive” and the Potency [2] was “inactive”.

For `CC(=O)O[C@H]1C[C@@]2(C)[C@@H](CC[C@H]3[C@@]4(C)C=CC(=O)[C@@H](C)[C@@H]4[C@H](O)C(=O)[C@@]32C)/C1=C(/CCC=C(C)C)C(=O)O`, the Potency [1] was “inactive” and the Potency [2] was “inactive”.

For `COc1cc(C(=O)NC2CCN(C)CC2)c(F)cc1Nc1ncc2c(n1)N(C1CCCC1)CC(F)(F)C(=O)N2C`, the Potency [1] was “inactive” and the Potency [2] was “inactive”.

With `CC1CCC2(OC1)OC1CC3C4CCC5C[C@@H](O[C@@H]6O[C@H](CO[C@@H]7OC[C@@H](O)[C@H](O)[C@H]7O)[C@H](O)[C@H](O)[C@H]6O)CC[C@]5(C)C4CC[C@]3(C)C1C2C` (stereo partly drawn) the Potency [1] was “inactive” and the Potency [2] was “inactive”.

With `COc1ccc([C@H]2CNC(=O)C2)cc1OC1CCCC1` the Potency [1] was “inactive” and the Potency [2] was “inactive”.

With `C[C@@H]1CN(Cc2ncccn2)C[C@H]1c1nc2c(cnn2C2CCOCC2)c(=O)[nH]1` the Potency [1] was “inactive” and the Potency [2] was “inactive”.

For `Nc1ncnc2c1ncn2CCNCCCCCO`, the Potency [1] was “inactive” and the Potency [2] was “inactive”.

With `COC(=O)C1=CO[C@@H](O[C@@H]2O[C@H](CO)[C@@H](O)[C@H](O)[C@H]2O)[C@H]2[C@@H]1C=C[C@@]21C=C([C@H](C)O)C(=O)O1` the Potency [1] was “inactive” and the Potency [2] was “inactive”.

With `CC12CCC(C(OC3OC(COC4OCC(O)(CO)C4O)C(O)C(O)C3O)C1)C(C)(C)O2` (stereo not drawn) the Potency [1] was “inactive” and the Potency [2] was “inactive”.

In the case of `CC(=O)O[C@H]1[C@H](O[C@H]2[C@@H]3C=CO[C@@H](O[C@@H]4O[C@H](CO)[C@@H](O)[C@H](O)[C@H]4O)[C@@H]3[C@@]3(CO)O[C@@H]23)O[C@@H](C)[C@H](OC(=O)/C=C/c2ccccc2)[C@H]1OC(=O)/C=C/c1ccccc1`, the Potency [1] was “inactive” and the Potency [2] was “inactive”.

`C=CC(=O)Nc1cccc(Nc2nc(Nc3ccc(N4CCN(C(C)=O)CC4)cc3OC)ncc2C(F)(F)F)c1` was tested, and the Potency [1] was “inactive” and the Potency [2] was “inactive”.

For `COc1ccc2cc(C(C)C(=O)Oc3ccc(C(N)=S)cc3)ccc2c1` (stereo not drawn), the Potency [1] was “inactive” and the Potency [2] was “inactive”.

`CCOCc1nc2c(N)nc3ccccc3c2n1CC(C)(C)O` was tested, and the Potency [1] was “inactive” and the Potency [2] was “inactive”.

`COc1cc2c(cc1O)CC[C@H]1[C@@H]2CC[C@]2(C)[C@H](O)CC[C@@H]12` was tested, and the Potency [1] was “inactive” and the Potency [2] was “inactive”.

For `C[C@H]1Oc2cc(cnc2N)-c2c(nn(C)c2C#N)CN(C)C(=O)c2ccc(F)cc21`, the Potency [1] was “inactive” and the Potency [2] was “inactive”.

In the case of `C[C@H](C(=O)NC1CCCC1)N(C(=O)Cn1nnc(-c2ccc3c(c2)OCO3)n1)C1CCCCC1`, the Potency [1] was “inactive” and the Potency [2] was “inactive”.

`COC(=O)N[C@H](C(=O)N1[C@@H]2CC[C@@H](C2)[C@H]1c1nc2ccc(-c3ccc4c(c3)C(F)(F)c3cc(-c5cnc([C@@H]6CCC7(CC7)N6C(=O)[C@@H](NC(=O)OC)C(C)C)[nH]5)ccc3-4)cc2[nH]1)C(C)C` was tested, and the Potency [1] was “inactive” and the Potency [2] was “inactive”.

With `OC[C@H]1O[C@@H](OCCc2ccc(O)cc2)[C@H](O[C@@H]2OC[C@](O)(CO)[C@H]2O)[C@@H](O)[C@@H]1O` the Potency [1] was “inactive” and the Potency [2] was “inactive”.

In the case of `C=C1CC[C@H]2[C@@](C)(CCC(O)[C@@]2(C)CO)[C@@H]1CCC1=CCOC1=O` (stereo partly drawn), the Potency [1] was “inactive” and the Potency [2] was “inactive”.

With `O=C(O)c1cc2cccc([N+](=O)[O-])c2[nH]1` the Potency [1] was “inactive” and the Potency [2] was “inactive”.

With `Cc1cc(O)cc(O[C@@H]2O[C@H](CO)[C@@H](O)[C@H](O)[C@H]2O)c1` the Potency [1] was “inactive” and the Potency [2] was “inactive”.

With `C/C1=C\CC[C@H](C)CCO[C@@H]2O[C@H](CO[C@@H]3OC[C@](O)(COC1=O)[C@H]3O)[C@@H](O)[C@H](O)[C@H]2O` the Potency [1] was “inactive” and the Potency [2] was “inactive”.

With `Cc1cc(C(=O)N2Cc3cnn(C)c3Nc3ccccc32)ccc1CNC(=O)N1CCC[C@H]1C(=S)N1CCCN(C)CC1` the Potency [1] was “inactive” and the Potency [2] was “inactive”.

With `CCCCNc1ccc(-c2ccc(CN3CCOCC3)cn2)c(NC2CCC(O)CC2)c1` (stereo not drawn) the Potency [1] was “inactive” and the Potency [2] was “inactive”.

`Cc1nc(C)c(-c2ccc(C3CCC(CC(=O)O)CC3)cc2)nc1C(N)=O` (stereo not drawn) was tested, and the Potency [1] was “inactive” and the Potency [2] was “inactive”.

In the case of `C[C@@H]1O[C@@H](O[C@H]2[C@@H](OC(=O)[C@]34CCC(C)(C)CC3C3=CCC5[C@@]6(C)C[C@H](O)[C@H](O[C@@H]7O[C@H](C(=O)O)[C@@H](O)[C@H](O)[C@H]7O)[C@@](C)(C(=O)O)C6CC[C@@]5(C)[C@]3(C)CC4)OC[C@H](O)[C@@H]2O)[C@H](O)[C@H](O)[C@H]1O[C@@H]1OC[C@@H](O)[C@H](O)[C@H]1O` (stereo partly drawn), the Potency [1] was “inactive” and the Potency [2] was “inactive”.

For `C[C@H]1O[C@@H](O[C@H]2CC[C@@]3(C)C(CC[C@]4(C)C3CC=C3C5CC(C)(C)CC[C@]5(C(=O)O)CC[C@]34C(=O)O)C2(C)C)[C@H](O)[C@@H](O)[C@@H]1O` (stereo partly drawn), the Potency [1] was “inactive” and the Potency [2] was “inactive”.

For `CC1(C)CC[C@]2(C(=O)O)[C@H](O)C[C@]3(C)C(=CCC4[C@@]5(C)CC[C@H](O[C@@H]6O[C@H](CO[C@@H]7OC[C@H](O)[C@H](O)[C@H]7O[C@@H]7OC[C@@H](O)[C@H](O)[C@H]7O)[C@@H](O)[C@H](O)[C@H]6O[C@@H]6O[C@H](CO)[C@@H](O)[C@H](O)[C@H]6O)C(C)(C)C5CC[C@]43C)[C@@H]2C1` (stereo partly drawn), the Potency [1] was “inactive” and the Potency [2] was “inactive”.

For `CS(=O)(=O)c1ccc(-c2nnc(/C=C/c3nnc(-c4ccc(C#N)cc4)o3)n2-c2ccccc2Cl)nc1`, the Potency [1] was “inactive” and the Potency [2] was “inactive”.

`C=C(CCC1=C(C)[C@H]2[C@H](CC3[C@@H]4CC=C5C[C@@H](O)C[C@@H](O)[C@]5(C)C4[C@H](O)C[C@@]32C)O1)CO[C@@H]1O[C@H](CO)[C@@H](O)[C@H](O)[C@H]1O` (stereo partly drawn) was tested, and the Potency [1] was “inactive” and the Potency [2] was “inactive”.
